Measured values taken from PubChem BioAssay (Tox21).
Inconclusive results are not listed. Activity calls are given as the source filed them. Unless noted, the call rests on the fitted dose curve; in most records, active means well fitted curve in the direction sought with a large enough effect in the repeat runs; inconclusive means weak or mixed curves; inactive means no such curve, though single readings can be large; an effect the other way counts as inactive or inconclusive.

Tests used:
[1] = qHTS assay to identify small molecule antagonists of the retinoid acid receptor (RAR) signaling pathway - cell viability counter screen (AID 1159551); conditions: C3RL4 cells viability, ATP luminescence (CellTiter-Glo), 6 h; series mostly up to 92.4 µM; further: nearly all actives have a fitted effect of over 35% in size
Outline: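 C3RL4 RARE-luciferase line; cpds + retinol 1 uM final, 6 h, 37 C/5% CO2; CellTiter-Glo ATP luminescence, 30 min RT.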

[2] = qHTS assay to identify small molecule antagonists of the estrogen related receptor (ERR) signaling pathway from Tox21 library - cell viability counter screen (AID 1224834); conditions: ERR reporter cells viability, CellTiter-Fluor, 17.5 h; series mostly up to 92.4 µM; further: nearly all actives have a fitted effect of over 30% in size
Outline: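 Multiplexed viability counter screen in ERR cells: 17.5 h compound exposure at 37 C, CellTiter-Fluor added, 30 min at 37 C/5% CO2, fluorescence read.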

[3] = target: Luciferin 4-monooxygenase (Photinus pyralis) (UniProt P08659); test: qHTS assay to identify small molecule inhibitors of firefly luciferase (AID 1224835); further: nearly all actives have a fitted effect of over 25% in size; conditions: purified P. pyralis luciferase, luminescence inhibition; series mostly up to 115 µM
Sequence of Luciferin 4-monooxygenase (Photinus pyralis) (P08659 whole entry, looked up): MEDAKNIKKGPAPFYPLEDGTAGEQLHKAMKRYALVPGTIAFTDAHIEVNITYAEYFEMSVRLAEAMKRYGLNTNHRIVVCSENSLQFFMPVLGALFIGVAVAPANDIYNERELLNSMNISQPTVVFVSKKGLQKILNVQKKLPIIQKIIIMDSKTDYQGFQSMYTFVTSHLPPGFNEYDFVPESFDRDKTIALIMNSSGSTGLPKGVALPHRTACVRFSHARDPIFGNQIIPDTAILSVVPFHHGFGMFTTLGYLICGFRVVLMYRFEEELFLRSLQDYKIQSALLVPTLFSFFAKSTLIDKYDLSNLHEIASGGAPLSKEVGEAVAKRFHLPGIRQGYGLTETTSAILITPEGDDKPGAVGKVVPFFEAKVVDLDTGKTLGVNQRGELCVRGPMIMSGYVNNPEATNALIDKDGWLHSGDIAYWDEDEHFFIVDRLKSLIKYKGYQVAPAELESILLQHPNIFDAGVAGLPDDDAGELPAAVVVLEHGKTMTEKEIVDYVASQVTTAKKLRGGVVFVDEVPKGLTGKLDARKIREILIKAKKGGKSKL
Outline: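 Inhibition of purified Photinus luciferase is measured by luminescence. Substrate levels (D-luciferin, ATP) sit at their KM values. Each compound is tested in a concentration series.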

[4] = qHTS assay to identify small molecule agonists of the constitutive androstane receptor (CAR) signaling pathway - cell viability counter screen (AID 1224836); conditions: HepG2-CYP2B6-hCAR viability, CellTiter-Fluor, 23 h, PK11195 added to every well; series mostly up to 92.4 µM; further: nearly all actives have a fitted effect of over 45% in size
Outline: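 Compound titrations (15 concentrations) went onto HepG2-CYP2B6-hCAR cells 4 h after seeding, alongside PK11195 at a final 0.75 uM; a 23 h, 37 C/5% CO2 incubation preceded CellTiter-Fluor viability measurement.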

[5] = qHTS assay to identify small molecule antagonists of the constitutive androstane receptor (CAR) signaling pathway - cell viability counter screen (AID 1224837); conditions: HepG2-CYP2B6-hCAR viability, CellTiter-Fluor, 23 h, co-treated with 50 nM CITCO; series mostly up to 92.4 µM; further: nearly all actives have a fitted effect of over 45% in size
Outline: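 Read-out: CellTiter-Fluor fluorescence after 23 hr at 37 C/5% CO2. Cells: HepG2 double-stable for hCAR and CYP2B6-2.2kb. Compounds tested at 15 concentrations in the presence of CITCO, final concentration 50 nM.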

[6] = target: Nuclear receptor subfamily 1 group I member 3 (Homo sapiens) (UniProt Q14994); test: qHTS assay to identify small molecule agonists of the constitutive androstane receptor (CAR) signaling pathway (AID 1224839); conditions: HepG2 hCAR CYP2B6-luciferase, agonist mode, 24 h; series mostly up to 92.4 µM;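 further: HepG2 cells stably carrying human CAR and a CYP2B6 luciferase reporter; nearly all actives have a fitted effect of over 15% in size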
Sequence of Nuclear receptor subfamily 1 group I member 3 (Homo sapiens) (Q14994 whole entry, looked up): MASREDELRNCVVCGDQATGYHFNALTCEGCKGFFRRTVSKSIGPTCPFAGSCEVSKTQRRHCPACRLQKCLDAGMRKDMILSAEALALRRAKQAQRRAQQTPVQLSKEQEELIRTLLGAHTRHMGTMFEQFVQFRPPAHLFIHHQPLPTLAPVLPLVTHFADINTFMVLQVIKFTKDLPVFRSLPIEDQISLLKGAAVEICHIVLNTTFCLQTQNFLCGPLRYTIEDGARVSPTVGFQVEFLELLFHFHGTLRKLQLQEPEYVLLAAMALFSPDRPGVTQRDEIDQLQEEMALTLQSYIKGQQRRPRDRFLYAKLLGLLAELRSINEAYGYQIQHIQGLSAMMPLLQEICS
Outline: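 In this screen, CAR-driven CYP2B6 promoter activity is measured by luminescence in HepG2-CYP2B6-hCAR cells after 24 h with test compounds and 0.75 uM PK11195 (final concentration).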

[7] = qHTS assay to identify small molecule antagonists of the estrogen related receptor signaling pathway with the pleiotropic PPARgamma coactivator (PGC) from Tox21 10K library - cell viability counter screen (AID 1224840; active means well fitted cell-killing curve with a large enough effect in the repeat runs, not every such curve was filed as active; further: nearly all actives have a fitted effect of over 40% in size); conditions: PGC/ERR reporter cells viability, CellTiter-Fluor, 17.5 h; series mostly up to 92.4 µM
Outline: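 Fluorescence read-out of CellTiter-Fluor viability reagent, added after cells had been exposed to compound in DMSO for 17.5 h at 37 C; 30 min development at 37 C/5% CO2. Cells: PGC/ERR line, 2,000/well.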

[8] = target: Thyrotropin receptor (Homo sapiens) (UniProt P16473); test: qHTS assay to identify small molecule agonists of the thyroid stimulating hormone receptor (TSHR) signaling pathway (AID 1224843; calls by dose curve; further: nearly all actives have a fitted effect of over 45% in size); conditions: TSHR-HEK293 cells, cAMP HTRF, agonist mode, 30 min; series mostly up to 92.4 µM
Sequence of Thyrotropin receptor (Homo sapiens) (P16473 whole entry, looked up): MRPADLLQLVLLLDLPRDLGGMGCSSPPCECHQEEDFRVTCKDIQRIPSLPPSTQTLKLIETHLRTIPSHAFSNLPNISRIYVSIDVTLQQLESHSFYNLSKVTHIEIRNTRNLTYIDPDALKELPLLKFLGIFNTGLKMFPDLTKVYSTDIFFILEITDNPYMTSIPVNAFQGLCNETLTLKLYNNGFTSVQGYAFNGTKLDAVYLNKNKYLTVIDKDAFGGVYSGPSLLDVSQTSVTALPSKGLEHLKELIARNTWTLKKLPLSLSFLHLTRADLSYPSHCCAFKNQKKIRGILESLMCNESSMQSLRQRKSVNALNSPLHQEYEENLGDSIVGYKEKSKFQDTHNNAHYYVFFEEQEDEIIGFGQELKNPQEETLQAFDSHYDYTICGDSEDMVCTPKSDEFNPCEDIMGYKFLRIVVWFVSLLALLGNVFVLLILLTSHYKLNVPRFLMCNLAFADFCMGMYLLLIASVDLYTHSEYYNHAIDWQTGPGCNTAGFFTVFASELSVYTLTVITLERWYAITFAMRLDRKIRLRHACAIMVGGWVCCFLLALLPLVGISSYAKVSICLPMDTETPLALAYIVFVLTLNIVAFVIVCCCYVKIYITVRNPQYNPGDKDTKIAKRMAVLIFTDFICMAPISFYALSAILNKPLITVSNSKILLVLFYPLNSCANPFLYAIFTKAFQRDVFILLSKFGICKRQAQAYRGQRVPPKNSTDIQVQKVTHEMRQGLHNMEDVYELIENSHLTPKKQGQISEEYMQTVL
Outline: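 Agonist activity read as cAMP rise via d2/cryptate HTRF competition, 1 h room-temperature detection, in HEK293 cells expressing TSHR. Fifteen-point titrations, each run in triplicate, with a 30 min room-temperature incubation beforehand.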

[9] = qHTS assay to identify small molecule agonists of the hypoxia (HIF-1) signaling pathway - cell viability counter screen (AID 1224844; calls by dose curve; further: nearly all actives have a fitted effect of over 50% in size); conditions: HRE-bla ME-180 viability, CellTiter-Glo luminescence, 17 h; series mostly up to 76.8 µM
Outline: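 CellTiter-Glo luminescence read-out, 30 min RT, taken in the same wells as the beta-lactamase HRE reporter assay; HRE-bla ME-180 cells, 0.5% dialyzed FBS, 17 hr compound treatment at 37C, 5% CO2.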

[10] = qHTS assay to identify small molecule agonists of H2AX (AID 1224845; active means well fitted activation curve with a large enough effect in the signal ratio in the repeat runs, not every such curve was filed as active; the % refers to the signal ratio); conditions: CHO-K1 phospho-H2AX Ser139 HTRF, 3 h; series mostly up to 154 µM
Outline: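 Phospho-H2AX Ser139 measured by HTRF (ex 320 nm; em 665 and 620 nm) after 24 hr antibody incubation. Compounds, 15 concentrations, 0.76% DMSO, were applied to CHO-K1 cells for 3hr at 37C before lysis.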

[11] = qHTS assay to identify small molecule agonists of the hypoxia (HIF-1) signaling pathway (AID 1224846; active means well fitted activation curve with a large enough effect in the signal ratio in the repeat runs, not every such curve was filed as active; the % refers to the signal ratio); conditions: HRE-bla ME-180 cells, beta-lactamase ratio, 17 h; series mostly up to 76.8 µM
Outline: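 Beta-lactamase FRET read-out (CCF4-AM substrate) from ME-180 cells carrying an HRE-driven bla reporter, after 17 hrs compound exposure at 37C/5% CO2. Cells were seeded at 2,000 per well in 0.5% dialyzed FBS medium and preincubated 5 hrs.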

[12] = qHTS assay to identify small molecule agonists of H2AX - cell viability counter screen (AID 1224847; calls by dose curve; further: top concentration of the series differs between compounds; nearly all actives have a fitted effect of over 30% in size); conditions: CHO-K1 viability, CellTiter-Glo luminescence, 3 h; series mostly up to 154 µM
Outline: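 Read-out: CellTiter-Glo luminescence, 30 min RT. Cells: wild-type CHO-K1, 1000/well, 10% FBS, plated overnight at 37C. Treatment: 15 concentrations, 3 hr, 37C, 0.76% DMSO.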

[13] = qHTS RealTime-Glo MT Cell Viability Assay in HepG2 cells - 24 hour (AID 1224867); conditions: RealTime-Glo luminescence; series mostly up to 76.8 µM; further: nearly all actives have a fitted effect of over 50% in size
Outline: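 Compound treatment began 5 h after plating HepG2 cells (600/well) with NanoLuc luciferase and prosubstrate. Plates stayed at 37 C for 40 h; luminescence was captured at six time points, 0 h through 40 h.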

[14] = qHTS assay to identify small molecule antagonists of the retinoic acid receptor (RAR) signaling pathway (AID 1159552; further: nearly all actives have a fitted effect of over 50% in size); conditions: C3RL4 RARE luciferase reporter, retinol-stimulated, 6 h; series mostly up to 92.4 µM
Outline: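 Readout: luciferase luminescence, 30 min post-reagent at RT. Setup: C3RL4 RARE reporter cells, compounds plus retinol 1 uM final, 6 hr incubation at 37 C and 5% CO2.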

[15] = qHTS assay to identify small molecule agonists of the retinoic acid receptor (RAR) signaling pathway (AID 1159553); conditions: C3RL4 RARE luciferase reporter, agonist, 6 h; series mostly up to 73.3 µM
Outline: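 RARE-luc C3RL4 cells; overnight attachment 37 C/5% CO2; compound (DMSO) 6 hr; luciferase reagent, 30 min RT; luminescence read-out.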

[16] = qHTS assay to identify small molecule antagonists of the estrogen related receptor signaling pathway with the pleiotropic PPARgamma coactivator (PGC) from Tox21 10K library (AID 1224841; call rule not given here; further: actives are mostly falling curves and most rising ones were filed inactive; nearly all actives have a fitted effect of over 50% in size); conditions: PGC/ERR reporter cell line, ONE-Glo luciferase, 18 h; series mostly up to 92.4 µM
Outline: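 Luminescence read-out (One-Glo luciferase reagent, 30 min at room temperature) from PGC/ERR cells exposed to DMSO-dissolved test compounds for 18 h at 37 C; cells, 2,000 per well, had been preincubated 6 h before compound transfer.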

[17] = qHTS assay to identify small molecule agonists of the estrogen related receptor signaling pathway with the pleiotropic PPARgamma coactivator (PGC) from Tox21 10K library (AID 1224842); conditions: PGC/ERR reporter cell line, luciferase ONE-Glo, 18 h; series mostly up to 92.4 µM; further: nearly all actives have a fitted effect of over 15% in size
Outline: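 Luminescence from One-Glo (30 min, room temperature) measured after PGC/ERR cells had 18 h at 37 C with pinned compound (23 nL in DMSO). Cells had been seeded at 2,000 per well and pre-incubated 6 h.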

[18] = qHTS assay to identify small molecule antagonists of the estrogen related receptor (ERR) signaling pathway from Tox21 library (AID 1224848); conditions: ERR reporter cell line, luciferase antagonist mode, 18 h; series mostly up to 92.4 µM; further: nearly all actives have a fitted effect of over 50% in size
Outline: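 Luciferase luminescence (ONE-Glo, 30 min room temperature) was the read-out. Cells of the NTP-supplied ERR line, 2,000 per well, were given 6 h at 37 C before compound addition in DMSO and 18 h exposure at 37 C.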

[19] = qHTS assay to identify small molecule agonists of the estrogen related receptor (ERR) signaling pathway from Tox21 library (AID 1224849; calls by dose curve; further: nearly all actives have a fitted effect of over 15% in size); conditions: ERR reporter cell line, ONE-Glo luciferase, 18 h; at 92.4 µM (top of the series) unless noted
Outline: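 Luminescence readout (ONE-Glo, 30 min RT) after 18 h compound exposure at 37 C of NTP-supplied ERR reporter cells; cells were plated 6 h before compound addition by pin tool.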

[20] = target: Nuclear receptor subfamily 1 group I member 3 (Homo sapiens) (UniProt Q14994); test: qHTS assay to identify small molecule antagonists of the constitutive androstane receptor (CAR) signaling pathway (AID 1224838); conditions: HepG2-CYP2B6-hCAR luciferase, CITCO-stimulated, 24 h; series mostly up to 92.4 µM;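 further: HepG2 cells stably expressing hCAR with CYP2B6 luciferase reporter stimulated by CITCO; nearly all actives have a fitted effect of over 40% in size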
Outline: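 Read-out: ONE-Glo luciferase luminescence after 30 min at room temperature. HepG2-CYP2B6-hCAR double-stable cells, compounds in 15-point titration plus 50 nM CITCO final, 24 h at 37 C/5% CO2.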
On the % scale 0 is the no-effect control and ±100 the full control effect.

CCCCCC(=O)CC
inactive: outcome [1] | outcome [2] | Potency [3] | outcome [4] | outcome [5] | Potency [6] | outcome [7] | Potency [8] | outcome [9] | outcome [10] | outcome [11] | outcome [12] | outcome [13]

COc1ccccc1N1CCN(CC(O)COc2cc(OC)c(OC)c(OC)c2)CC1 (configuration not stated)
inactive: outcome [1] | outcome [14] | Potency [15] | outcome [2] | outcome [5] | Potency [6] | outcome [7] | Potency [8] | outcome [9] | outcome [10] | outcome [11] | outcome [12] | outcome [13]

CC[N+](C)(CC)CC
inactive: outcome [1] | outcome [14] | Potency [15] | outcome [2] | outcome [5] | Potency [6] | outcome [7] | outcome [9] | outcome [10] | outcome [11] | outcome [12] | outcome [13]

COCCCOc1cc(C[C@@H](C[C@H](N)[C@@H](O)C[C@H](C(=O)NCC(C)(C)C(N)=O)C(C)C)C(C)C)ccc1OC
inactive: outcome [1] | outcome [14] | Potency [15] | outcome [2] | outcome [4] | outcome [5] | outcome [7] | Potency [8] | outcome [9] | outcome [10] | outcome [11] | outcome [12] | outcome [13]

c1coc(Cn2cccc2)c1
inactive: outcome [1] | outcome [14] | Potency [15] | outcome [2] | outcome [4] | outcome [5] | Potency [6] | outcome [7] | Potency [8] | outcome [9] | outcome [10] | outcome [11] | outcome [12] | outcome [13]

N=C(N)N
inactive: outcome [1] | outcome [14] | Potency [15] | outcome [2] | outcome [4] | outcome [5] | Potency [6] | outcome [7] | Potency [16] | Potency [17] | Potency [8] | outcome [9] | outcome [10] | outcome [11] | outcome [12] | outcome [18] | activity change, positive = activation [19] 0.947% [at 42.5 µM] | outcome [13]

CC(=O)SC[C@@H](C)C(=O)N1CCC[C@H]1C(=O)N[C@@H](Cc1ccccc1)C(=O)O
inactive: outcome [1] | outcome [14] | Potency [15] | outcome [2] | outcome [4] | outcome [5] | outcome [7] | Potency [16] | Potency [17] | Potency [8] | outcome [9] | outcome [10] | outcome [12] | outcome [18] | activity change, positive = activation [19] 7.31% [at 42.5 µM] | outcome [13]

CC(=O)SCC(CC(=O)c1ccc(C)cc1)C(=O)O (configuration not stated)
inactive: outcome [1] | outcome [14] | Potency [15] | outcome [2] | outcome [4] | outcome [5] | outcome [7] | Potency [16] | Potency [17] | Potency [8] | outcome [9] | outcome [10] | outcome [11] | outcome [12] | outcome [18] | activity change, positive = activation [19] 8.89% [at 42.5 µM] | outcome [13]

CCc1ccc(CC)cc1
inactive: outcome [1] | outcome [14] | Potency [15] | outcome [2] | outcome [4] | outcome [7] | Potency [8] | outcome [10] | outcome [11] | outcome [12] | outcome [13]

CO/N=C(\C(=O)O)c1csc(NC(=O)CCl)n1
inactive: outcome [1] | outcome [14] | Potency [15] | outcome [2] | outcome [4] | outcome [5] | outcome [20] | Potency [6] | outcome [7] | Potency [16] | Potency [17] | outcome [10] | outcome [12] | outcome [18] | activity change, positive = activation [19] 4.95% [at 42.5 µM] | outcome [13]

CCCc1ccc(O)c(OC)c1
inactive: outcome [1] | outcome [14] | Potency [15] | outcome [2] | outcome [4] | outcome [20] | Potency [6] | outcome [7] | Potency [8] | outcome [9] | outcome [10] | outcome [11] | outcome [12] | outcome [13]
